# The supplement of paper PMC10849652
# Targets with a hit are over-represented here; the source holds about 8,800 in all. About 0.5% of all pairs of compound and target were hits. A number with no mark means an inactive call.
# Compound: CNC(=O)c1ccc(Nc2ncc(C(F)(F)F)c(NCc3nccnc3N(C)S(C)(=O)=O)n2)cc1 [defactinib]
# Assay: log2 fold change, soluble protein after heating vs DMSO (PISA); higher = thermal stabilisation; K562 lysate, 10 uM; active = over 0.2 and 3.5 SD of the protein, either way, in both replicates (recomputed)
# Method in brief: (§1)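 The values are log-two fold changes in thermal stability compared with solvent controls and come from duplicates. They were obtained by TMTpro 16plex LC-MS/MS, with channel sums equalised, on the supernatant after 21,000xg for 90 min. That supernatant came from crude K562 extract at 1 mg/mL protein treated with 10 μM compound for 30 min, heated for 3 min across 48°C-58°C, pooled and brought to 0.5% NP-40 at 4°C.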
# Chain of UniProt Q8IV48 (Q8IV48 whole entry, looked up): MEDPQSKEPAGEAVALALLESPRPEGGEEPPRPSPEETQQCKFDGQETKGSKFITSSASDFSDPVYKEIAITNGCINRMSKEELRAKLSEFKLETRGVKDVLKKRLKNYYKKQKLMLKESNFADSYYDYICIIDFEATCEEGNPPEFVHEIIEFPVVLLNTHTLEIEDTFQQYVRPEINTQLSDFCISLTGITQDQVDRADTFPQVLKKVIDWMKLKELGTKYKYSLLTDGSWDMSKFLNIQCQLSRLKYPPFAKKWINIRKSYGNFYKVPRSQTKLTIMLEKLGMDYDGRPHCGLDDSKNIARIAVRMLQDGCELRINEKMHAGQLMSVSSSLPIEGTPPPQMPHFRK
# Chain of UniProt Q96RT1 (Q96RT1 whole entry, looked up): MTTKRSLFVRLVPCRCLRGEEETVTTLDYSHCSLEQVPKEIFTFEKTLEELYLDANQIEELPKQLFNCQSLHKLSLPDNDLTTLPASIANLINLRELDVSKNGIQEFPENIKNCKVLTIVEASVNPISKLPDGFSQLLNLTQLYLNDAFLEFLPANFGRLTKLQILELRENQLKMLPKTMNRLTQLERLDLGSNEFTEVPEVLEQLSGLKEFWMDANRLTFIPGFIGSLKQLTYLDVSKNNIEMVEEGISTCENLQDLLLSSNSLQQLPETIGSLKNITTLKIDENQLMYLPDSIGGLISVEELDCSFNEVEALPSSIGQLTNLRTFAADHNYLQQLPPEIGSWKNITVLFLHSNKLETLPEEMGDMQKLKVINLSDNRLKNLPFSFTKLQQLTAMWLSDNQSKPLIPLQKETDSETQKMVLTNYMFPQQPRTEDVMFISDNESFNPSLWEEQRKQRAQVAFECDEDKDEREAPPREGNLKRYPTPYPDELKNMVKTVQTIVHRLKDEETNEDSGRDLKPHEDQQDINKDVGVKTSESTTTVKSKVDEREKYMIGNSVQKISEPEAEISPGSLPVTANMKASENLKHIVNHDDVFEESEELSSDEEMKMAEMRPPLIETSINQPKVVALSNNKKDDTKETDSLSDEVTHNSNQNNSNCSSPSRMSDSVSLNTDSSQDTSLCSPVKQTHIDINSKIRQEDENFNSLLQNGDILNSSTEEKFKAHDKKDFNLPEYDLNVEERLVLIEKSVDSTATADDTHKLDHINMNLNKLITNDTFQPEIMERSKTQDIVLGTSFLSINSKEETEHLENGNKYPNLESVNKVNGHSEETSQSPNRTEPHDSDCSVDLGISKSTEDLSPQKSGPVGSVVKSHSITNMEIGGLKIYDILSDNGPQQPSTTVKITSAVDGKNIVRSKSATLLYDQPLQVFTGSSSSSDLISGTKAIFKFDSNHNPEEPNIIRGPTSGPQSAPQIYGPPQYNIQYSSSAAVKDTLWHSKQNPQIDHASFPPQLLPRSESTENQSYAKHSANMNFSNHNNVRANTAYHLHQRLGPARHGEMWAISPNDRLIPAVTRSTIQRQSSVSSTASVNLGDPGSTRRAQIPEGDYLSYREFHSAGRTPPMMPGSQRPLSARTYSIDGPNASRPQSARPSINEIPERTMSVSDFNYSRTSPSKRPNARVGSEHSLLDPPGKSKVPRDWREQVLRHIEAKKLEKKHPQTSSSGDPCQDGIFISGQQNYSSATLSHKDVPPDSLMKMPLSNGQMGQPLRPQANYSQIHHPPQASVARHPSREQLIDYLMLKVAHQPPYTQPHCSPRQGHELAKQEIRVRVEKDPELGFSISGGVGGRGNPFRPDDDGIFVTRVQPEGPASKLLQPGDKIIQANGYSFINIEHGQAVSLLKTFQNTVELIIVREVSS
# Chain of UniProt Q9NPA8 (Q9NPA8 whole entry, looked up): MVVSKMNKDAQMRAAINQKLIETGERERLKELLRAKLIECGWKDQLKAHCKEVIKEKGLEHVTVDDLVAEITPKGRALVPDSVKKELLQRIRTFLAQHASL
# Chain of UniProt Q8TB52 (Q8TB52 whole entry, looked up): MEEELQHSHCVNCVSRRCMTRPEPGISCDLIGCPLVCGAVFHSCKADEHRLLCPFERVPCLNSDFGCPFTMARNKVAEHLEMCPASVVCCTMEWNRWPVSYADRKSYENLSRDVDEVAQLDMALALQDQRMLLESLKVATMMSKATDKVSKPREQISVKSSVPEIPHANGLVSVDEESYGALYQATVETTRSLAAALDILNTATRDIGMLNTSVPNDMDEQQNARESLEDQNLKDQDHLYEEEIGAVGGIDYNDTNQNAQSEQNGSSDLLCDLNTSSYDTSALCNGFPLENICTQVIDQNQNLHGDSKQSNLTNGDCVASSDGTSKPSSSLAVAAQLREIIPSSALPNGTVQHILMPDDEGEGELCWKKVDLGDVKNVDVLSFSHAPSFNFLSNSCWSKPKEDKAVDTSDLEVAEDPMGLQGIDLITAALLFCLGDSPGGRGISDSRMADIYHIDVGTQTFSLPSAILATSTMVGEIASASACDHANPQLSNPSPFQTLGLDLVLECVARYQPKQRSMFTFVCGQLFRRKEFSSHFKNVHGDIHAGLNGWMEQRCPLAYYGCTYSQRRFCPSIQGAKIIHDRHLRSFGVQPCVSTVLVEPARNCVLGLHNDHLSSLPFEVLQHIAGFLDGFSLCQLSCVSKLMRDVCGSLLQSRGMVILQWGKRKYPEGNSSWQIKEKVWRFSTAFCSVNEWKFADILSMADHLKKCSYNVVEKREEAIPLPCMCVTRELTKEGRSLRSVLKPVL
# Chain of UniProt Q9UK97 (Q9UK97 whole entry, looked up): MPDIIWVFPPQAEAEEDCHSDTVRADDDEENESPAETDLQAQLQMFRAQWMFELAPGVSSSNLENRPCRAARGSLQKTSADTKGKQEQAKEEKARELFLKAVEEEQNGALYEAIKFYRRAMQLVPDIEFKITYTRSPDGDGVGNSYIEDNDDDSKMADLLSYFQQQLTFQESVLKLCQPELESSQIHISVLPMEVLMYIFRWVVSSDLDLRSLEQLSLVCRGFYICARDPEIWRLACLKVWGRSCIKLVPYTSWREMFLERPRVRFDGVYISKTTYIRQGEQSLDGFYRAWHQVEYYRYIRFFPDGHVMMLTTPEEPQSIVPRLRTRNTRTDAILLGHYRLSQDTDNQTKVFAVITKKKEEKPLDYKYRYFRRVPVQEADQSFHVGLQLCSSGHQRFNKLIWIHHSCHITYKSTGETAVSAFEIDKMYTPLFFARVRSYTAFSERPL
# Chain of UniProt Q9NYY8 (Q9NYY8 whole entry, looked up): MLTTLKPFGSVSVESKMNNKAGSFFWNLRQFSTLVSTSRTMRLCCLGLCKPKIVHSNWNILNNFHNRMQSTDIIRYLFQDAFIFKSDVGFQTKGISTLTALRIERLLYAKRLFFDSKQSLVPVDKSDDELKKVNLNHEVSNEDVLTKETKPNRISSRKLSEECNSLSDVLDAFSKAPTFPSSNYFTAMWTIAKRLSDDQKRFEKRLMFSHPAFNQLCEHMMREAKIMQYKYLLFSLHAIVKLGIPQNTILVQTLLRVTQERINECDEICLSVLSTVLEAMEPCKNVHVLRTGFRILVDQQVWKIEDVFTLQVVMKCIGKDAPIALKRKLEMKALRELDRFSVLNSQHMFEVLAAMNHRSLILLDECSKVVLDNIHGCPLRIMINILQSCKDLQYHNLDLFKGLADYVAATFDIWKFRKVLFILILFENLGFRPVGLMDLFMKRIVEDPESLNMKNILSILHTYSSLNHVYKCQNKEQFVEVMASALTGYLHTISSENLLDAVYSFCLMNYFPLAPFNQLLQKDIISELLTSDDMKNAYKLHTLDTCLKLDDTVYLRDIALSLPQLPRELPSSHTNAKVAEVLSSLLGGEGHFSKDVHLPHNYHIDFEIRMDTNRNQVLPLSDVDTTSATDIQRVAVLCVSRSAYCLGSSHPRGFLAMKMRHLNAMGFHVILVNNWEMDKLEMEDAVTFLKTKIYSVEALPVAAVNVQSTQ
# Chain of UniProt Q96G46 (Q96G46 whole entry, looked up): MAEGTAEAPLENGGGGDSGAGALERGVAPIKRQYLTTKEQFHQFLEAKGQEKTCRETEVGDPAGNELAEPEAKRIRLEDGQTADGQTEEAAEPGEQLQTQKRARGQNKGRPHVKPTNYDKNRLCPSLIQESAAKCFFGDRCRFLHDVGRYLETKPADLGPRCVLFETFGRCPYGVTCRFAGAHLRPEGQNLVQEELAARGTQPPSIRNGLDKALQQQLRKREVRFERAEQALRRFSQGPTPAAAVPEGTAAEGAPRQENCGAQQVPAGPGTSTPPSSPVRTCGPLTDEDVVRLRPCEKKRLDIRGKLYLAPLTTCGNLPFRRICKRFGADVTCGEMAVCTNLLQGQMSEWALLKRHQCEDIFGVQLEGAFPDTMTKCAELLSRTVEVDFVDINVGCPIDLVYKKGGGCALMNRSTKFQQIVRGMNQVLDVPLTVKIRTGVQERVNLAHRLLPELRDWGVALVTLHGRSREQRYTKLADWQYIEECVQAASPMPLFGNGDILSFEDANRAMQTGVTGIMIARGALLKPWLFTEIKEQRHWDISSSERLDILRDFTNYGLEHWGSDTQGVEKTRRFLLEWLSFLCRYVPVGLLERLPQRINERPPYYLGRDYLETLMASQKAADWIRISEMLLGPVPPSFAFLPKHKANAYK
# Chain of UniProt O95571 (O95571 whole entry, looked up): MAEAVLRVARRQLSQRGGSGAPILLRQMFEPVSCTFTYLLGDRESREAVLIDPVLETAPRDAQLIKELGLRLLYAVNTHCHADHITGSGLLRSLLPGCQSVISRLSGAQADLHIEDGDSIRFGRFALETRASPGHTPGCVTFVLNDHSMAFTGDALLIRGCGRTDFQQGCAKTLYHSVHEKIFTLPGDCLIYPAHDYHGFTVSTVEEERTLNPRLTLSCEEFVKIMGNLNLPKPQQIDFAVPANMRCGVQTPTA
# Chain of UniProt P62942 (P62942 whole entry, looked up): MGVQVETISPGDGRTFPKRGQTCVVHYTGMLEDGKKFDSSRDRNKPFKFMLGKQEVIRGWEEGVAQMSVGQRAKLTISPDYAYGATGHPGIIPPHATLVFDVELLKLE
# Chain of UniProt Q8WWZ3 (Q8WWZ3 whole entry, looked up): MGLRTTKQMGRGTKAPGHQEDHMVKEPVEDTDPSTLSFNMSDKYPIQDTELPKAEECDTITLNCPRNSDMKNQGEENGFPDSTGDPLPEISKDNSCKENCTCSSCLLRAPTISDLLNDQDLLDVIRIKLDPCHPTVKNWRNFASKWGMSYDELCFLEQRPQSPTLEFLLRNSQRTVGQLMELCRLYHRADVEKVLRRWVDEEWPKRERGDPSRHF
row,Target,log2 fold change
1,DYRK1A (UniProt Q13627),0.016
2,DUS3L (UniProt Q96G46),-0.023
3,ERI1 (UniProt Q8IV48),0.004
4,FBXO9 (UniProt Q9UK97),0.104
5,ERBIN isoform 8 (UniProt Q96RT1),-0.031
6,ENY2 (UniProt Q9NPA8),0.096
7,EEF1AKNMT (UniProt Q8N6R0),-0.012
8,"EEF1A1, A0A087WVQ9",0.062
9,ETHE1 (UniProt O95571),-0.008
10,FBXO22 (UniProt Q8NEZ5),0.01
11,FASTKD2 (UniProt Q9NYY8),0.056
12,FBXO30 (UniProt Q8TB52),0.042

# Compound: CNc1nc(-c2ccc3c(N)n[nH]c3c2)cc(N2C[C@@H](C(=O)NC3CCCCC3)CC[C@H]2C)n1
# Assay: as above
# Method in brief: as §1
row,Target,log2 fold change
1,FARSA (UniProt Q9Y285),0.019
2,FECH isoform 2 (UniProt P22830),0.664
3,EBP (UniProt Q15125),0.291 (active)
4,EP300 (UniProt Q09472),0.006
5,EP400 isoform 5 (UniProt Q96L91),0.035
6,ESRRA (UniProt P11474),-0.04
7,DUS2 (UniProt Q9NX74),-0.045
8,GCLM (UniProt P48507),-0.038
9,GGT7 (UniProt Q9UJ14),0.079
10,EMP3 (UniProt P54852),0.056
11,FANCI (UniProt Q9NVI1),-0.036
12,FAM118B (UniProt Q9BPY3),-0.009
13,GFPT1 (UniProt Q06210),0.012
14,FKBP1A (UniProt P62942),0.034
15,EDARADD (UniProt Q8WWZ3),-0.068
16,FIBP (UniProt O43427),-0.079
17,EHD2 (UniProt Q9NZN4),-0.037
18,"FADS1, A0A0A0MR51",0.011

row,Target,log2 fold change
1,GALNT2 (UniProt Q10471),-0.057
2,FASTKD5 (UniProt Q7L8L6),-0.017
3,FBLL1 (UniProt A6NHQ2),0.081
4,DTWD1 (UniProt Q8N5C7),0.01
5,GGA2 (UniProt Q9UJY4),-0.018
6,FYB1 isoform 3 (UniProt O15117),0.065
7,DYRK1A (UniProt Q13627),-0.034
8,DUS3L (UniProt Q96G46),0.001
9,ERI1 (UniProt Q8IV48),-0.021
10,FBXO9 (UniProt Q9UK97),0.037
11,ERBIN isoform 8 (UniProt Q96RT1),-0.028
12,ENY2 (UniProt Q9NPA8),-0.084
13,EEF1AKNMT (UniProt Q8N6R0),-0.015
14,"EEF1A1, A0A087WVQ9",0.071
15,ETHE1 (UniProt O95571),-0.021
16,FBXO22 (UniProt Q8NEZ5),-0.004
17,FASTKD2 (UniProt Q9NYY8),0.036
18,FBXO30 (UniProt Q8TB52),-0.091
